Columns and labels:
Assay in all cases: log2 ratio of Biotin-Ahx-Ub-VS probe labelling (fragment/DMSO); higher = less target engagement (more negative = stronger competition), active = hit call of the paper (q ≤ 0.05, log2 ratio ≤ -1)
Conditions in all cases: compound concentration: 200 uM; treatment time: 3 h
USP9X = USP9X (UniProt Q93008)
Method in brief: (§1)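 HEK293T lysate, 495 µg per sample in Tris/CHAPS/IGEPAL buffer with protease inhibitors, was treated in triplicate with fragment at 200 µM or vehicle for 3 h and then with Biotin-Ahx-Ub-VS at 0.5 µM final for 1 h. Labelled DUBs were NeutrAvidin-enriched, digested with LysC and trypsin, and run by diaPASEF LC-MS/MS. Spectronaut label-free quantities were global-median-normalised, and values are average log2 fragment/vehicle ratios by unpaired t-test on proteins with ≥2 unique peptides.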

UniProt O00487 = target: UniProt O00487
Method in brief: as §1

UniProt O00507 = target: UniProt O00507
Method in brief: as §1

UniProt P51784 = target: UniProt P51784
Method in brief: as §1

UniProt Q5T2D3 = target: T1, UniProt Q5T2D3
T1 sequence (whole entry): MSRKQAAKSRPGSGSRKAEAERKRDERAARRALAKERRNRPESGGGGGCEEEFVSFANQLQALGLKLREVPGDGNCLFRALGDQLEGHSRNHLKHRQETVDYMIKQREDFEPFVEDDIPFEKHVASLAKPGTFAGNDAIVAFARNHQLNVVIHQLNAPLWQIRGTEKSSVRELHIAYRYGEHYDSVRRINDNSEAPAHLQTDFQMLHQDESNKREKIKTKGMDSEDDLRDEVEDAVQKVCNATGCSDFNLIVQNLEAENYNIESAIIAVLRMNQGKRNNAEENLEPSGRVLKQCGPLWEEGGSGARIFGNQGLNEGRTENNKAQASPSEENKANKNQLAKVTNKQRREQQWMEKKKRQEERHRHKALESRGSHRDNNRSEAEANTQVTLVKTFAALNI
Method in brief: as §1

UniProt Q8TE49 = target: T2, UniProt Q8TE49
T2 sequence (whole entry): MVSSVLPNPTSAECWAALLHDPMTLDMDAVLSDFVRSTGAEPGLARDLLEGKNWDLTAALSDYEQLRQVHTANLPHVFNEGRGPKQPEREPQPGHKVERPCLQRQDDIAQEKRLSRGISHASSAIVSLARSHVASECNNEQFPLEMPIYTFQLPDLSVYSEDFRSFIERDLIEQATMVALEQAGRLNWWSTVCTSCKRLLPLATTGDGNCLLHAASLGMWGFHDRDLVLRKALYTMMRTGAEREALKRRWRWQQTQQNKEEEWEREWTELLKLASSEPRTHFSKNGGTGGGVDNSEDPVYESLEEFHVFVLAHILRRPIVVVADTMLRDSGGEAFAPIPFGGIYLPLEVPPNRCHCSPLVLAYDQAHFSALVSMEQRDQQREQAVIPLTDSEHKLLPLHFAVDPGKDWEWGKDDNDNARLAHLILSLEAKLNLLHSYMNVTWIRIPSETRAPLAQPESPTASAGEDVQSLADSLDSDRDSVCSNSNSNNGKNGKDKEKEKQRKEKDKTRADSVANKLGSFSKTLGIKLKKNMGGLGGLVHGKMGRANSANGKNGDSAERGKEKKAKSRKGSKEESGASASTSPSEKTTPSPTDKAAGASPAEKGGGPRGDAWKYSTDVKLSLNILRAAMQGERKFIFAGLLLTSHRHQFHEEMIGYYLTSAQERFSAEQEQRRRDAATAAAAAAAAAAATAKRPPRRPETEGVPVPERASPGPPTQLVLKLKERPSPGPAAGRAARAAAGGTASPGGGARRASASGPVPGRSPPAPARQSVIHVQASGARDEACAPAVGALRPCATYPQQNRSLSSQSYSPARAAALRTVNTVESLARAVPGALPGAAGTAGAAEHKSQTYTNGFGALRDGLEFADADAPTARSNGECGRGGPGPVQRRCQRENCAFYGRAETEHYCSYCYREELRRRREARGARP
Method in brief: as §1

UniProt Q9P2H5 = target: T3, UniProt Q9P2H5
T3 sequence (whole entry): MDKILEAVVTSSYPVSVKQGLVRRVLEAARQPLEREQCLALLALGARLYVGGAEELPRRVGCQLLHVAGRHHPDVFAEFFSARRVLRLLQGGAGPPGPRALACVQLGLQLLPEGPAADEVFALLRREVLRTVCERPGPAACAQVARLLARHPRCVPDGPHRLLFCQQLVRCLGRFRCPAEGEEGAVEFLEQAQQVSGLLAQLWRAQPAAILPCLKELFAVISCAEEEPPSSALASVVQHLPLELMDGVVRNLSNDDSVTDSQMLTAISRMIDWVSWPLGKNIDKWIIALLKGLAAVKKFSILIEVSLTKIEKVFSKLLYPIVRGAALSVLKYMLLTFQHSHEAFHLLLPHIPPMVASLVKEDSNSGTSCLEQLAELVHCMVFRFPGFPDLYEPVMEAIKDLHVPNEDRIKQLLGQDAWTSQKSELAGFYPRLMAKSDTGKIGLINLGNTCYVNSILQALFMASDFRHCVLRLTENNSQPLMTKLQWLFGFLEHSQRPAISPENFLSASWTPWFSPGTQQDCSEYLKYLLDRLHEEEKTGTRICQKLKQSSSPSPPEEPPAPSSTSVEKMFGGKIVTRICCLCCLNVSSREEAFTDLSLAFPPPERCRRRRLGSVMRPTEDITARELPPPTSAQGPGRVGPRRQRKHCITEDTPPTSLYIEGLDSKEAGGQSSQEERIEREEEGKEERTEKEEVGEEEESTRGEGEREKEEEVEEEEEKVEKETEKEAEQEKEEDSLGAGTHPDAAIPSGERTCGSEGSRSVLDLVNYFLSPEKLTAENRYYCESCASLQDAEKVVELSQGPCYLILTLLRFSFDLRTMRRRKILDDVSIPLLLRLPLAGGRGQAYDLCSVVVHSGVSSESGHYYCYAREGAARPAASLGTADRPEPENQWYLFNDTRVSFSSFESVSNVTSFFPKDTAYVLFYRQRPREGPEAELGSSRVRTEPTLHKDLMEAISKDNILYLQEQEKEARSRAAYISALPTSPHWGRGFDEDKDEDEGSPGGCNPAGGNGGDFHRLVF
Method in brief: as §1

UniProt Q9UGI0 = target: T4, UniProt Q9UGI0
T4 sequence (whole entry): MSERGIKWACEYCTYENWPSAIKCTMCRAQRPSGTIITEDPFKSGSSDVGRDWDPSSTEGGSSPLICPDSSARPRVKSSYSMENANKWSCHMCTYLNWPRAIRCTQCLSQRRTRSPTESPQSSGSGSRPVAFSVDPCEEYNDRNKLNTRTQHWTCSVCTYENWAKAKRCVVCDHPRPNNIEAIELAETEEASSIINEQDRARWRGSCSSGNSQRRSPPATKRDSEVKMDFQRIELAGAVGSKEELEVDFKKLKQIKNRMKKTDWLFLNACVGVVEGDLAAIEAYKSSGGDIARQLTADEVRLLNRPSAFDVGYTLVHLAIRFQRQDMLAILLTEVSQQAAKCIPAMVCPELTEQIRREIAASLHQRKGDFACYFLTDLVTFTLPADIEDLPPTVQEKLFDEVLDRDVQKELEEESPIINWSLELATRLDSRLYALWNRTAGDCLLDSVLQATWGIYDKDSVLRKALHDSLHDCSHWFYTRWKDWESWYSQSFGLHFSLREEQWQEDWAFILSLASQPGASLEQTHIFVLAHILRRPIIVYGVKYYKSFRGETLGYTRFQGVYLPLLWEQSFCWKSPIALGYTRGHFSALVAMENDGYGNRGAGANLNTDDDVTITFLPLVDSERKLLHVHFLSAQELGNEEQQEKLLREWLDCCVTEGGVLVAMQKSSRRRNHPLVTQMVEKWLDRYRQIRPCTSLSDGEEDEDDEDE
Method in brief: as §1

YOD1 = target: T5, YOD1 (UniProt Q5VVQ6)
T5 sequence (whole entry): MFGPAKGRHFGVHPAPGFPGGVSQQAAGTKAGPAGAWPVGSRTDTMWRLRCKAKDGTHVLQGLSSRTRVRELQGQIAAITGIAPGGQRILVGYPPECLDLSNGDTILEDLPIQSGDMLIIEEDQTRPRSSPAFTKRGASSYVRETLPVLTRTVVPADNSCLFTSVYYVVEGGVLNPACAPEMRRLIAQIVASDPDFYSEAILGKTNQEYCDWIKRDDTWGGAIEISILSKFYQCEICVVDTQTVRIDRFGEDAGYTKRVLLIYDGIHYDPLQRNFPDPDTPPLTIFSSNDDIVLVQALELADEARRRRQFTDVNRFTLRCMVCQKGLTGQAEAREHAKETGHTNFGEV
Method in brief: as §1

Measured: log2 ratio of Biotin-Ahx-Ub-VS probe labelling

Sequence of USP9X (Q93008 whole entry, the tested form may be a part): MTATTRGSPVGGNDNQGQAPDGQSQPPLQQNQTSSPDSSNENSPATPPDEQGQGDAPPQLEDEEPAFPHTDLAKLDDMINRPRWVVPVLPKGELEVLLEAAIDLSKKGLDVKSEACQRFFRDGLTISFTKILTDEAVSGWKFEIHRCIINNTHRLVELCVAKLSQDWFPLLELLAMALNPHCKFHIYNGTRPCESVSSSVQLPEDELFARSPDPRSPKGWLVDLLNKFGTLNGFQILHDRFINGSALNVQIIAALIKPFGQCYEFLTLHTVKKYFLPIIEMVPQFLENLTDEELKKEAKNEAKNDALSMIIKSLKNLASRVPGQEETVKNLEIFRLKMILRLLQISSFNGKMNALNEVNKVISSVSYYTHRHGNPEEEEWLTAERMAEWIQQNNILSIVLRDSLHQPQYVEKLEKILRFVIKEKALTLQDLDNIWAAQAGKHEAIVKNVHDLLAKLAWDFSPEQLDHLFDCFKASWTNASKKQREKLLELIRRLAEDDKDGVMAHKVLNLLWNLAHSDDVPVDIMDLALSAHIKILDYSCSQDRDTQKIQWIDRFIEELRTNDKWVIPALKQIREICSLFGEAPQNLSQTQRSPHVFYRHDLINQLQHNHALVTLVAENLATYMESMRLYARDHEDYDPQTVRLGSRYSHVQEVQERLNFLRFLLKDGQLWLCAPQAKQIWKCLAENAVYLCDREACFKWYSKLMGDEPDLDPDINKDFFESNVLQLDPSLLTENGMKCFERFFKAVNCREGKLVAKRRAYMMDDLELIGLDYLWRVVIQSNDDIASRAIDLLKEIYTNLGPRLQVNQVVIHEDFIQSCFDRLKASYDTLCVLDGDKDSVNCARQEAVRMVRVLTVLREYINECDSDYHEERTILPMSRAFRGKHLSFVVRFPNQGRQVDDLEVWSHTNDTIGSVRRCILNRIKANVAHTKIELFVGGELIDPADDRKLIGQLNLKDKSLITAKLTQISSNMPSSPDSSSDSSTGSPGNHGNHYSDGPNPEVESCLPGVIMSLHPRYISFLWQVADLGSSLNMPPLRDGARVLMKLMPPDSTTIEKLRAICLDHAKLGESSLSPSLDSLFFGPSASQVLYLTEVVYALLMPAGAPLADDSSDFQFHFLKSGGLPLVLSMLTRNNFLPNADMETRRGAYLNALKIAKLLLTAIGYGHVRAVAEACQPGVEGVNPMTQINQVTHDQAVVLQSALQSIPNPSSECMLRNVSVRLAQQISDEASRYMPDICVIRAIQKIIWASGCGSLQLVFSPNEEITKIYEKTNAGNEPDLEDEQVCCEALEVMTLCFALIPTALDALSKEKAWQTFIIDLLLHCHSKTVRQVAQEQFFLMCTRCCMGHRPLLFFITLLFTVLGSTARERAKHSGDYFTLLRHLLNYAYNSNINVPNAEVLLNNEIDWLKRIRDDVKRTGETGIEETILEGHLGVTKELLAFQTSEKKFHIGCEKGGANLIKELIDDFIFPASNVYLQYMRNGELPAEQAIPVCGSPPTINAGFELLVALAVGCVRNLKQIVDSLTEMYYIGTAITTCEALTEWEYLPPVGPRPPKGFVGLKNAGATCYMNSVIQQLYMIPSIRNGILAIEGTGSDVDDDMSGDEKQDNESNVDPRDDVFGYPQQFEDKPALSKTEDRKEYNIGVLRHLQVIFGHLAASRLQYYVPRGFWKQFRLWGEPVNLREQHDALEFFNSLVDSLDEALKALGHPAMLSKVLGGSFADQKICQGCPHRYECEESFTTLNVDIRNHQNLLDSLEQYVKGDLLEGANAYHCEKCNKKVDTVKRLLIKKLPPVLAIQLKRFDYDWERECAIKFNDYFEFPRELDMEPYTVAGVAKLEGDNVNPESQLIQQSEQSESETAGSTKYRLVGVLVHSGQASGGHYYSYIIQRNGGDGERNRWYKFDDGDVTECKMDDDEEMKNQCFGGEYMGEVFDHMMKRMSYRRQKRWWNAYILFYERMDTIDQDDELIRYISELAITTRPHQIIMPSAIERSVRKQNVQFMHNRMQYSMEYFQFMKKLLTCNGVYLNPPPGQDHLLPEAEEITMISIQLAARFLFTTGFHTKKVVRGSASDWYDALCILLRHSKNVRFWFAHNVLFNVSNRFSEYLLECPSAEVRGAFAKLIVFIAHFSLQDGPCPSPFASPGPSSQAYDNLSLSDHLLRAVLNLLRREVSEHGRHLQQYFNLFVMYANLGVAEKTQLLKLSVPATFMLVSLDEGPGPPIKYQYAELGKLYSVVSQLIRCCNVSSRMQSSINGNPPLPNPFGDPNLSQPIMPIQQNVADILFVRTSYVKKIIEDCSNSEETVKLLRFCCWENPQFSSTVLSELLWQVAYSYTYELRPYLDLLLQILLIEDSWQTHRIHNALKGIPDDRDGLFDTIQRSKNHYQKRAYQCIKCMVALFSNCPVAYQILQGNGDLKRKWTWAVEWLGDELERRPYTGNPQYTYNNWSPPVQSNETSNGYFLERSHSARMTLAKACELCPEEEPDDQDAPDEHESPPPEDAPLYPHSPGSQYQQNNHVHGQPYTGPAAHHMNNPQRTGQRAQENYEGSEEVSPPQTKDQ
Sequence of UniProt P51784 (P51784 whole entry): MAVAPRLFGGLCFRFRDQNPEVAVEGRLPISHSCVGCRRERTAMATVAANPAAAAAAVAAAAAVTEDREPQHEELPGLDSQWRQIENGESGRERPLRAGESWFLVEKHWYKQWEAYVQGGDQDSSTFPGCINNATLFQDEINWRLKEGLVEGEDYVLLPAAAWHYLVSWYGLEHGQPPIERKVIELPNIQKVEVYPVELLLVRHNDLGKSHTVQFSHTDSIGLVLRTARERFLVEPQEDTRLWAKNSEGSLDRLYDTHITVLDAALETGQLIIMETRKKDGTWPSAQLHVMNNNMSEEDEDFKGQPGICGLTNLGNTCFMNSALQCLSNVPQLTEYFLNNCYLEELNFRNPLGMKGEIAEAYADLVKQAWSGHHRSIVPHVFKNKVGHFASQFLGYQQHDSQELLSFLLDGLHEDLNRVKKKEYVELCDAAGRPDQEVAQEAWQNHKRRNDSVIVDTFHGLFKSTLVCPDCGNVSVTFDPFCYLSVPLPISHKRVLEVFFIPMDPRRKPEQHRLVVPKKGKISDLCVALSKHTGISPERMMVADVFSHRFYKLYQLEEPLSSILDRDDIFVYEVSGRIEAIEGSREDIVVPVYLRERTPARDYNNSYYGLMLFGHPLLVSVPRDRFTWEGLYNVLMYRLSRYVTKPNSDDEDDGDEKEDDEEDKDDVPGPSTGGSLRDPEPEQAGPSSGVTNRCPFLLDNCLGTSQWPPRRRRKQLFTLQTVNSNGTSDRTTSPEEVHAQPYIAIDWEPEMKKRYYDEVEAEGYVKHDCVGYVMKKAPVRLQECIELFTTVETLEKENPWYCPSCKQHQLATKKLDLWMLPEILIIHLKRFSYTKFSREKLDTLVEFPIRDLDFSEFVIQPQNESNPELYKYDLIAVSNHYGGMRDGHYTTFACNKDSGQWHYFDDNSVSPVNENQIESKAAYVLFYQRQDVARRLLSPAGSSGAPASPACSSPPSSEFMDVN
Sequence of UniProt O00487 (O00487 whole entry): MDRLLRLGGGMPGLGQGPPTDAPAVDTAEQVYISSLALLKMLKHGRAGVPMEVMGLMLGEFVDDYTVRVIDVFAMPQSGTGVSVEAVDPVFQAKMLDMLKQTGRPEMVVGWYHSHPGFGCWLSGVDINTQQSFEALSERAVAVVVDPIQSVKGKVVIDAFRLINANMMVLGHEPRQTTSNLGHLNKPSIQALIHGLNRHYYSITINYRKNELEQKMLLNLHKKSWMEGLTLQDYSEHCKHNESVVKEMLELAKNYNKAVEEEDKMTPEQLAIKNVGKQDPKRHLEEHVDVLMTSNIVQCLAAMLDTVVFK

CCN1C(=O)C2CN(C(=O)CCl)CCN2C1=O (centres undefined)
inactive: USP9X -0.106 | UniProt O00487 0.00662 | UniProt O00507 0.428 | UniProt P51784 0.0433 | UniProt Q5T2D3 -0.0669 | UniProt Q8TE49 -0.958 | UniProt Q9P2H5 -0.223 | UniProt Q9UGI0 0.112 | YOD1 0.177

From the supplement of paper PMC11732987, “Enantioselective OTUD7B fragment discovery through chemoproteomics screening and high-throughput optimisation” (Communications Chemistry, 2025)
